Drawing on PubChem BioAssay AID588342 (National Center for Advancing Translational Sciences (NCATS), 2011), this text covers Potency and activity change, negative = inhibition for 103 molecules.

The whole screen tested about 360,000 compounds, of which about 25,000 (6.9%) were called active. Roughly 9% stayed inconclusive and do not appear here. What follows is part of a selection rich in actives, with near analogues and random picks from the rest. Entries that show only a call come without a potency. A number with no mark means an inactive call. Calls follow the shape of the dose curve; as a rule, active = well fitted inhibition curve with a large enough effect; inconclusive = small, poorly fitted or top-dose-only effect; inactive = flat fitted curve, though single readings scatter.
Potency is read from the fitted curve at half-maximal effect.

The target of the test is Luciferin 4-monooxygenase (Photinus pyralis) (UniProt P08659). In words: qHTS profiling assay for firefly luciferase inhibitor/activator using purifed enzyme and Km concentrations of substrates (counterscreen for miR-21 project). Also: nearly all actives have a fitted effect of over 55% in size. As to conditions: purified FLuc, luminescence inhibition; series mostly up to 57.5 µM. The essentials: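 Purified P. pyralis luciferase (10nM final) with 10uM D-luciferin and 10uM ATP (Km levels) in 50mM Tris acetate pH 7.5, 10mM Mg acetate, 0.01% Tween-20, 0.05% BSA; qHTS 6-point titration, ~60 µM downward; luminescence read.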
Luciferin 4-monooxygenase (Photinus pyralis), sequence (P08659 whole entry, looked up): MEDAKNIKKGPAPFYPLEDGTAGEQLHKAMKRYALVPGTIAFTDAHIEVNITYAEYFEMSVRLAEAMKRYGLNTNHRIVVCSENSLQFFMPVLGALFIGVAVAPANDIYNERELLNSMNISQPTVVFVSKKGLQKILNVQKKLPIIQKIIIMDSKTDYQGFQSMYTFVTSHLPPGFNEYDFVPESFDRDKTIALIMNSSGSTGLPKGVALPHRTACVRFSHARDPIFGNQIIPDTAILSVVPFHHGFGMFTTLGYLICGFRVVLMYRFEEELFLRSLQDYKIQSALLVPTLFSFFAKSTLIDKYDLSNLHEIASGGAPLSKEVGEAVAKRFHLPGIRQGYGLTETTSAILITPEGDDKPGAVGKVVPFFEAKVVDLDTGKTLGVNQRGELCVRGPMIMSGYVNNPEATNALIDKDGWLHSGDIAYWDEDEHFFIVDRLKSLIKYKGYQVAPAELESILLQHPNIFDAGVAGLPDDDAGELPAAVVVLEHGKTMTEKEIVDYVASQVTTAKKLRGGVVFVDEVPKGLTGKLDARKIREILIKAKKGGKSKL
(qHTS replaces the single test concentration by a dilution series.)
As to `CC(C)(C)OC(=O)N1CCC(C(=O)NNC(=O)c2ccc(Cl)cc2Cl)CC1`, the Potency entry was “inactive”. Consider `COc1ccc(C(=O)Nc2ccc(CN3CCOCC3)cc2)cc1`, for which the Potency was 12 µM (active).

Turning to `COC(=O)c1oc2ccc(Br)cc2c1NC(C)=O`, the Potency result was “inactive”.

`CS(=O)(=O)N1CCN(C(=O)c2cc3ccccc3oc2=O)CC1`: the Potency result is “inactive”. On to `O=C(CN(Cc1ccccc1)C(=O)c1ccc2c(c1)OCCO2)NCc1ccc2c(c1)OCO2`, for which the Potency entry is “inactive”.

For the molecule `CC(C)CNc1ncnc2c1nnn2C`, the Potency entry is “inactive”. The same measure, in the same setting: next, `CCOc1ccc(S(=O)(=O)c2cn(Cc3ccccc3)c3ccc(OCC)cc3c2=O)cc1`: “inactive”. Consider `Cc1cc2c(c(=O)n1Cc1ccccc1)C1O[C@](CCCCN3C(=O)c4ccccc4C3=O)(Cc3ccccc31)O2`, for which the activity change, negative = inhibition is 4.34% [at 11.5 µM]. Take `O=C(O)C1=NN(c2c(F)c(F)cc(F)c2F)C(=O)CC1`: the Potency entry was “inactive”.

Consider `COc1ccc(S(=O)(=O)N2CCOCC2)cc1NC(=O)CSc1cc(C)ccc1C`, for which the Potency result was “inactive”. With `Cc1cc2c(cc1C)C(c1cccc(OC(C)C)c1)CC(=O)N2` (stereo not drawn), the Potency result was “inactive”. On to `Oc1ccc(N=Cc2sc3ccccc3c2Cl)cc1`, for which the Potency is 5.36 µM (active). Still for that read-out and setting: next, `CCS(=O)(=O)Nc1cccc(-c2cc(-c3ccccc3)c3cc(C)ccc3n2)c1`: “inactive”; `O=C(NC(Cc1c[nH]c2ccccc12)C(=O)N/N=C/c1ccc(Br)cc1)c1cccs1` (stereo not drawn): “inactive”; `COc1ccc(C(=O)Nc2cc(C)c(NC(=O)c3ccccc3OC)cn2)cc1`: 2.13 µM (active). As to `O=C1N=C(N2CCOCC2)CS1`, the Potency result is “inactive”. Regarding `Cn1c(C(=O)N2CCC(C(=O)N3CCN(c4ccccc4)CC3)CC2)cc2sccc21`, the Potency result is “inactive”. As to `CCOC(=O)C1CCCN(C(=O)c2ccc(-n3ccc4ccccc43)s2)C1` (stereo not drawn), the Potency entry was “inactive”. Consider `CCC(=O)c1ccc(OCC(=O)Nc2ccc(N3CCCCC3)cc2)cc1`, for which the Potency entry was “inactive”. For `CCC1=[N+]([O-])C(C)(/C(C)=N\O)N(O)C1(C)C` (stereo not drawn), the Potency entry was “inactive”.

Consider `O=C(CSc1ncnc2c1cnn2CCc1ccccc1)Nc1ccc(F)cc1`, for which the Potency entry is “inactive”. Same read-out and setting: to `O=C(Cc1ccc(F)cc1)N/N=C/c1ccc2c(c1)OCO2` belongs “inactive”. As to `COCCCNC(=O)COc1cc(C)c(Cl)c(C)c1`, the Potency result is “inactive”.

For `COc1cc2nc(SCC(=O)Nc3ccccc3F)n3nc(-c4ccccc4)nc3c2cc1OC`, the Potency entry is “inactive”. For the molecule `CCCNS(=O)(=O)c1ccc(CCC(=O)NCc2cccnc2)cc1`, the Potency entry was “inactive”. Same read-out and setting: to `CCOc1cccc(CC(=O)N2CCc3c([nH]c4ccccc34)C2c2ccc(F)cc2)c1OCC` (stereo not drawn) belongs “inactive”; to `CCN(CC)c1ccc(/C=N/Nc2nc(C)cc(=O)[nH]2)cc1`, 19 µM (active). For the molecule `CCC(=O)N1CCc2cc(S(=O)(=O)NCCC(=O)Nc3cccc(C)c3C)ccc21`, the Potency entry was “inactive”. Regarding `COc1ccc(/C=N/NC(=O)C2CC2)c(OC)c1OC`, the Potency entry is “inactive”. Still for that read-out and setting: to `COC(=O)CCC(=O)N1CCCC(CO)(Cc2ccccc2)C1` (stereo not drawn) belongs 15.1 µM (active); to `NC(=O)NC(CC(=O)NNC(=O)c1ccccn1)c1ccc(Cl)cc1` (stereo not drawn), “inactive”; to `CCCc1cc(=O)oc2c(C)c(OCC(=O)NCc3ccccn3)ccc12`, “inactive”. `COc1cccc(NC(=O)C(=O)c2cn(CC(=O)N3CCOCC3)c3ccccc23)c1`: the Potency is 5.36 µM (active). `CSc1ccc(CCNC(=O)CS(=O)(=O)Cc2nc(-c3ccccc3F)oc2C)cc1`: the Potency entry was “inactive”. `COc1ccc(-c2noc(CCC(=O)N(C)c3ccccc3C)n2)cc1`: the Potency result is “inactive”. With `CCCc1cc(C(=O)N2CCCC(CO)(CCCc3ccccc3)C2)n(C)n1` (stereo not drawn), the Potency result was “inactive”.

On to `Cc1[nH]n(C)c(=O)c1N=Nc1ccc(S(C)(=O)=O)cc1`, for which the Potency result was “inactive”. With `S=C(NCc1cccnc1)Nc1ccc(Cl)cc1Cl`, the Potency result is “inactive”.

Turning to `CCC1=Nc2cc(C(=O)NCCCOC(C)C)ccc2Sc2ccc(C)cc21`, the Potency entry was “inactive”.

For `Cc1ccc2sc(NNC(=O)c3ccc4c(c3)OCCO4)nc2c1C`, the Potency result is “inactive”.

Turning to `Cc1ccc(-c2cc(N)on2)cc1`, the Potency is 16.9 µM (active). For `Cc1cc(/C=N/NC(=O)CC2(C)OCCO2)c(C)n1-c1ccc(Cl)c(Cl)c1`, the Potency result is “inactive”. Turning to `Cc1ccc(-c2noc(CC(c3ccccc3)c3ccccc3)n2)cc1`, the Potency result is “inactive”. As to `O=[N+]([O-])c1ccc2nc(-c3ccccn3)[nH]c2c1`, the Potency was 12 µM (active). In the case of `N#Cc1ccc(C(=O)Nc2cccc3cccnc23)c(F)c1`, the Potency entry was “inactive”. As to `O=C(c1noc2c1CCCC2)N1CCc2ccccc2C1`, the Potency was 16.9 µM (active). As for `CC(CNC(=O)c1nnc(Cc2cccc(F)c2)o1)c1ccccc1` (stereo not drawn), the Potency entry was “inactive”. On to `CC(C)OCCCNC(=O)CNC(=O)c1cccs1`, for which the Potency result was “inactive”. As to `CCc1ccc(NC(=O)c2nn(-c3ccc(C)cc3)c(=O)n(C)c2=O)cc1`, the Potency result was “inactive”. The same measure, in the same setting: to `O=C(CNc1ccccc1N1CCCC1=O)Nc1cc(Cl)ccc1-n1cncn1` belongs “inactive”; to `CCCCc1nn2c(=O)cc(COC(=O)c3ccc(NC(=O)c4ccccc4C)cc3)nc2s1`, “inactive”. The same measure, in the same setting: next, `CC(=O)Nc1cccc(C(=O)OCC(=O)NCc2cc(C)c(O)c(C)c2)c1`: 15.1 µM (active); `CCc1ccc(S(=O)(=O)c2nnn3c2nc(NCc2ccccc2OC)c2cc(Cl)ccc23)cc1`: “inactive”. For the molecule `CC(C)(C)NC(=O)CSC(=Nc1ccccc1F)NC#N`, the Potency entry was “inactive”. Consider `CCOC(=O)c1cc2cc(C)ccc2[nH]1`, for which the Potency is 12 µM (active).

As for `CC(=O)NS(=O)(=O)c1ccccc1`, the Potency entry is “inactive”. On to `CCc1ccc(C(=O)CC2(O)C(=O)N(CCc3ccccc3)c3ccc(Br)cc32)cc1` (stereo not drawn), for which the Potency entry was “inactive”. For the molecule `CC1CCC(N2CC(=O)N(CCC3=CCCCC3)C(c3ccc(F)cc3)C2=O)CC1` (stereo not drawn), the Potency result was “inactive”.

Take `COc1ccc2nc(SCc3ccccc3)nc(C)c2c1`: the Potency is 2.69 µM (active). Turning to `CCC(=O)NC(=S)Nc1ccc(NC(=O)c2ccco2)c(Cl)c1`, the Potency result is “inactive”. Regarding `Nc1nonc1-n1nnc(C(=O)N/N=C/c2c[nH]c3ccccc23)c1-c1ccccc1`, the Potency result is “inactive”.

With `CN(CC(=O)NCC(c1ccccc1)N1CCCC1)S(=O)(=O)c1ccc(Cl)cc1` (stereo not drawn), the Potency entry was “inactive”. For `CCOC(=O)Cn1c(=O)n(C2CCCCC2)c2nc(-c3cccc(OC)c3)nc(C(N)=O)c21`, the Potency entry was “inactive”. Still for that read-out and setting: to `COc1ccc(-c2nn(-c3ccccc3)cc2/C=C\C(=O)Nc2ccc(C(=O)O)cc2)cc1` belongs 15.1 µM (active); to `COc1ccccc1NC(=O)c1ccc(N2CC3CC(C2)c2cccc(=O)n2C3)c(NC(=O)c2cccnc2)c1` (stereo not drawn), “inactive”; to `Cc1ccc(N2C(=O)C3N=NN(CC(=O)N4N=C(c5cccc6ccccc56)CC4c4ccccc4)C3C2=O)cc1` (stereo not drawn), “inactive”.

For `Cc1cc(C)cc(NC(=O)CSc2oc(-c3ccccc3)nc2S(=O)(=O)c2ccc(Cl)cc2)c1`, the Potency entry is “inactive”. The same measure, in the same setting: next, `Clc1ccc(-c2nnc(SCc3nc4ccccc4s3)o2)cc1`: 19 µM (active); `Cc1[nH]c(=O)c(C(=O)/C=C/c2ccccc2)c2c1CCCC2`: “inactive”.

Consider `CN(C)S(=O)(=O)c1ccc(C(=O)N(Cc2cccnc2)c2nc3c(F)cc(F)cc3s2)cc1`, for which the Potency result was “inactive”.

In the case of `CN(C(=O)CSc1nc2ccc(NC(=O)COc3ccccc3)cc2s1)c1ccccc1`, the Potency result was “inactive”. Turning to `Cc1cc(NC(=O)CN2CCCCC2C)nc2c1c(=O)oc1ccccc12` (stereo not drawn), the Potency result is “inactive”. In the case of `O=C(NCCCN1CCN(c2cccc(Cl)c2)CC1)c1nnc(Cc2ccc(F)cc2Cl)o1`, the Potency result is “inactive”. Same read-out and setting: next, `Cc1nn(Cc2ccccc2)c(C)c1C(=O)N1CCN(CC(=O)Nc2ccccc2Cl)CC1`: “inactive”; `Cc1ccc(-n2c(C)cc(C(=O)CN3C(=O)C(=O)N(C4CCCC4)C3=O)c2C)cc1`: “inactive”; `O=C(O)c1cccc(NC(=S)N/N=C/c2c[nH]c3ccccc23)c1`: 0.757 µM (active).

As to `Cc1ccc2nc(-c3ccncc3)cc(C(=O)Nc3ccc4c(c3)OCCO4)c2c1`, the Potency result was “inactive”. On to `C=CCNC(=O)/C(=C\c1cccc([N+](=O)[O-])c1)NC(=O)c1ccccc1`, for which the Potency result is “inactive”. On the same count and under the same terms, to `CCCCCn1c(=O)[nH]c2cc(C(=O)Nc3cc(C)cc(C)c3)ccc2c1=O` belongs “inactive”. Regarding `CCc1nc2c(cnn2-c2ccc(C)cc2)c(=O)n1-c1ccc(C)cc1`, the Potency result was “inactive”. With `COc1ccccc1C(=O)Nc1ccc(OCc2nnc3c4ccccc4c(C)nn23)cc1`, the Potency was 4.26 µM (active). As to `CC(C)Nc1nnc(SC(C)C(=O)N(C)C2CCCCC2)s1` (stereo not drawn), the Potency entry is “inactive”.

For the molecule `Cc1ccc(-c2nnc(SCc3ccccc3C)o2)cc1`, the Potency is 10.7 µM (active). For `O=C(CCNS(=O)(=O)c1ccccc1)NCCSc1ccc(Br)cc1`, the Potency entry is “inactive”.

On to `O=S(=O)(/C=C/c1ccccc1)N1CCNCC1`, for which the Potency result is “inactive”. Consider `COC(=O)c1ccccc1NC(=O)c1cnn(-c2ccc(F)cc2)c1-n1cccc1`, for which the Potency entry is “inactive”. On to `COc1ccc2c(c1)C=C(C(=O)NCc1cc(Br)ccc1OC)CO2`, for which the Potency entry was “inactive”.

For `Cn1c(CC(=O)Nc2ccccc2)nnc1SCC(=O)c1ccccc1`, the Potency result is “inactive”. On to `COc1ccc(Cn2ccn(Cc3cccc(OC)c3)c(=O)c2=O)cc1`, for which the Potency result was “inactive”. On to `COC(=O)c1cc(NC(=O)C2C3C=CC(C3)C2C(=O)O)cc(C(=O)OC)c1` (stereo not drawn), for which the Potency entry was “inactive”. Turning to `COc1ccc(/C=C/c2nnc(NC(=O)C(C)C)s2)cc1`, the Potency was 2.69 µM (active).

Take `COc1cccc(NC(=O)N2CCN(C(=O)c3nsc4ccccc34)CC2)c1`: the Potency result was “inactive”. Take `NC(=O)COc1ccccc1C(=O)NC12CC3CC(CC(C3)C1)C2`: the Potency result was “inactive”. The same measure, in the same setting: to `O=C(CCN1C(=O)c2ccncc2C1=O)Nc1ccc2c(c1)OCCO2` belongs “inactive”; to `Cc1cc(C)n2nc(CNS(=O)(=O)c3c(F)c(F)c(F)c(F)c3F)nc2n1`, “inactive”; to `CC(C)c1nc2oc3c(N4CCN(C)CC4)ncnc3c2c2c1CCC2`, “inactive”. Turning to `CCC1CCCCN1C(=S)Nc1ccc(SC(F)F)cc1` (stereo not drawn), the Potency is 12 µM (active). With `CCc1ccccc1NC(=O)c1cc(-c2ccc3c(c2)OCO3)on1`, the Potency result is “inactive”. Still for that read-out and setting: next, `Cc1c(C=O)c2ccccc2n1CC(=O)O`: “inactive”. `COc1ccc(N2CCN(c3cc(C)nc4nncn34)CC2)cc1`: the Potency result was “inactive”.

Take `Cc1cccc(C)c1-n1ncc(C(=O)NCCCN2CCCCC2)c1C1CCN(C(=O)OC(C)(C)C)CC1`: the Potency entry is “inactive”. On the same count and under the same terms, to `Cc1ccc(CCNC(=O)Cn2c(-c3cccs3)cc3cc(F)ccc32)cc1` belongs “inactive”; to `O=C(COC(=O)c1ccccc1SCC(=O)NC1CCCCC1)NC1CCCCC1`, “inactive”.
